Screening results deposited in PubChem BioAssay by several laboratories.
The list is not random: actives were taken first. Their share in the collection is about 0.5%.
Tat transport = E. coli Tat transport inhibition | E. coli MC4100 TorA-mCherry Tat export, fluorescence | inhibition, % at 10 µM | hit rate 0.036% among 340,000;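 active = mean replicate inhibition at least 50% and at least half of replicates individually reaching 50%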;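 note: exported cargo escapes ClpAP degradation while cytoplasmic cargo is degraded and loses fluorescence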
AddAB inh = less growth of phage-infected E. coli with AddAB. hit rate 0.29% among 330,000. E. coli expressing H. pylori AddAB, absorbance growth. inhibition, % at 11.9 µM; in the data active = inhibition above about 12%
E coli growth-1 = blocks Escherichia coli growth | OD600, 23 h; stronger effect = lower value | OD600 absorbance (concentration not given with the values) | hit rate 0.21% among 330,000;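 active = OD600 absorbance below the run mean of sample wells minus 3.6 SD, in any replicate, cut at about 0.56 in these data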
E coli growth-2 = counter-screen for AddAB inhibitors: E. coli growth inhibition; hit rate 0.27% among 330,000; inhibition, % at 11.9 µM; E. coli V3065 growth, OD600 absorbance, 18 h;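 active = inhibition above the campaign's mean inhibition across all tested compounds plus 3 SD, cut at about 9.9% in these data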;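 note: uninfected addAB+ strain grown without phage in ampicillin broth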
phage Ecoli inh = E. coli growth loss with phage present | growth absorbance | inhibition, % at 11.9 µM | hit rate 0.26% among 360,000 | AID 651602; in the data active = inhibition above about 11%
AddAB confirm = growth loss of T4-infected E. coli expressing H. pylori AddAB, confirmed. shares compounds with AddAB inh. E. coli V3065 expressing H. pylori AddAB, T4 phage, OD; T4 phage with gene 2 nonsense mutations. inhibition, % at 11.9 µM. hit rate 64% among 880;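 active = mean inhibition above a set limit taken from the earlier primary screen, cut at about 13% in these data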;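 note: higher means less bacterial growth since AddAB block lets phage replicate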
RecBCD counter = counter-screen: growth loss of RecBCD+ E. coli with mutant T4 phage; inhibition, % at 11.9 µM; shares compounds with AddAB inh; hit rate 73% among 880; E. coli V66 + mutant T4 phage, OD growth;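 active = mean inhibition above the mean of solvent-only control wells plus 3 SD, cut at about 4% in these data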;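 note: optical density read after an 18 h incubation at 37 °C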
Bact viability = counter-screen for AddAB inhibitors: inhibitors of bacterial viability; shares compounds with AddAB inh; absorbance (AddAB counterscreen); inhibition, % at 11.9 µM; hit rate 35% among 880; AID 488956; in the data active = inhibition above about 25%
RecBCD conf = confirmation: growth loss of phage-infected RecBCD+ E. coli (RecBCD inhibitor screen). shares compounds with phage Ecoli inh. inhibition, % at 11.9 µM. E. coli V66 + T4 2- phage, growth OD. hit rate 45% among 890. AID 651982;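 active = mean inhibition over triplicates exceeding the hit threshold derived in the original primary screen, cut at about 11% in these data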
Ecoli viability = bacterial viability inhibition counter-screen for RecBCD. hit rate 29% among 890. shares compounds with phage Ecoli inh. inhibition, % at 11.9 µM. AID 651983. E. coli viability, absorbance (OD) growth; in the data active = inhibition above about 20%;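 note: E. coli strain V66 grown with compound alone and no phage infection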
AddAB counter = growth loss of phage-infected AddAB E. coli, RecBCD counter-screen; shares compounds with phage Ecoli inh; E. coli expressing H. pylori AddAB + T4 phage, OD growth; gene 2 mutant T4, recBCD-deleted host; inhibition, % at 11.9 µM; hit rate 45% among 890; AID 651984;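 active = mean inhibition above the solvent-only control wells' mean plus 3 SD, cut at about 22% in these data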;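 note: higher means less bacterial growth from phage killing when AddAB is blocked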
Each line names hits and unclear results; the compound was inactive in the other large screens (follow-up assays come after a bar, where shown).

Cc1cc(C)c(NC(=O)c2cn3c4c(c(N5CCN(C)CC5)c(F)cc4c2=O)OCC3C)c(C)c1 (configuration not stated)	AddAB inh 96.6, E coli growth-1 0.049, E coli growth-2 97.0, phage Ecoli inh 96.7 | AddAB confirm 101.3 | RecBCD counter 100.1 | Bact viability 100.7 | RecBCD conf 99.0 | Ecoli viability 100.4 | AddAB counter 101.1
CCCC(=O)NC(c1ccc(N(C)C)cc1)c1ccc2cccnc2c1O (configuration not stated)	AddAB inh 31, E coli growth-2 28, phage Ecoli inh 26 (no result: E coli growth-1) | AddAB confirm 25 | RecBCD counter 22 | Bact viability inactive | RecBCD conf 17 | Ecoli viability 24 | AddAB counter 29
CCCCCC(CC(=O)NO)C(=O)NC(C(=O)N1CCCC1CO)C(C)C (configuration not stated)	AddAB inh 21.8, E coli growth-2 22.4, phage Ecoli inh 24.9 | AddAB confirm 19.2 | RecBCD counter 24.1 | Bact viability inactive | RecBCD conf 18.2 | Ecoli viability inactive | AddAB counter inactive
COc1ccc(CNC(=O)CC2C(=O)N(C3CCCCC3)CC2Cc2ccccc2)cc1 (configuration not stated)	none (no result: Tat transport, AddAB inh, E coli growth-2, phage Ecoli inh)
CCCCN1CCC2C=CCC(C(=O)N3CCOCC3)C2C1=O (configuration not stated)	none (no result: Tat transport, AddAB inh, E coli growth-2, phage Ecoli inh)
CC(=O)N1CCc2c(sc(NC(=O)c3ccc([N+](=O)[O-])o3)c2C#N)C1	none (no result: AddAB inh, E coli growth-2)
CCC(=O)c1cn(CC(=O)Nc2ccc(OC)cc2)c2ccccc12	AddAB inh 13.2, E coli growth-2 14.0, phage Ecoli inh 11.3 (no result: E coli growth-1) | AddAB confirm inactive | RecBCD counter 11.3 | Bact viability inactive | RecBCD conf inactive | Ecoli viability inactive | AddAB counter inactive
COc1c(N2CCN(C(=S)Nc3ccc(F)cc3)C(C)C2)c(F)cc2c(=O)c(C(=O)O)cn(C3CC3)c12 (configuration not stated)	Tat transport 76.3, AddAB inh 98.9, E coli growth-1 0.0735, E coli growth-2 99.1, phage Ecoli inh 72.9 | AddAB confirm 97.5 | RecBCD counter 98.5 | Bact viability 99.8 | RecBCD conf 13.5 | Ecoli viability inactive | AddAB counter 101.5
N#C/C(N=Nc1ccccc1O)=N\Nc1ccccc1O	AddAB inh 23, E coli growth-2 22, phage Ecoli inh 30 (no result: E coli growth-1) | AddAB confirm 89 | RecBCD counter 27 | Bact viability 94 | RecBCD conf 25 | Ecoli viability 25 | AddAB counter 94
Cc1onc(-c2c(Cl)cccc2Cl)c1C(=O)N/N=C(\N)COc1ccc(Cl)cc1	AddAB inh 14.3, E coli growth-2 15.5, phage Ecoli inh 17.6 (no result: E coli growth-1) | AddAB confirm 17.3 | RecBCD counter 19.0 | Bact viability inactive | RecBCD conf inactive | Ecoli viability inactive | AddAB counter 32.1
Cc1cc(C)c2c(N=NN3CCOCC3)[nH]nc2n1	AddAB inh 76.9, E coli growth-2 17.0, phage Ecoli inh 11.6 | AddAB confirm 70.7 | RecBCD counter 4.2 | Bact viability 33.5 | RecBCD conf inactive | Ecoli viability inactive | AddAB counter 32.2
CCCCNC(=O)OC1CC2CCN3C(=O)CCCC(C1CC)C23 (configuration not stated)	none (no result: Tat transport, AddAB inh, E coli growth-2, phage Ecoli inh)
CC1(C)CC(=O)CC(=NNC(=O)COc2ccc3ccccc3c2Br)C1	none (no result: Tat transport, AddAB inh, E coli growth-2, phage Ecoli inh)
COC(=O)c1sccc1NC(=O)C=Cc1ccc(Cl)cc1	none (no result: Tat transport, AddAB inh, E coli growth-2, phage Ecoli inh)
O=C(NCCSc1c[nH]c2ccccc12)c1c(F)cccc1F	none
Cn1c(=O)c2c(nc(NN=Cc3ccncc3)n2Cc2ccccc2)n(C)c1=O	none (no result: Tat transport, AddAB inh, E coli growth-2, phage Ecoli inh)
CC(Sc1nnc(-c2cccs2)n1-c1ccccc1)C(=O)NCc1ccco1 (configuration not stated)	none
CCn1cc(C(=O)O)c(=O)c2cc(F)c(N3CCN(C(=S)NC(=O)c4c(OC)cccc4OC)CC3)cc21	AddAB inh 98.9, E coli growth-1 0.0695, E coli growth-2 98.4, phage Ecoli inh 99.0 | AddAB confirm 98.8 | RecBCD counter 98.9 | Bact viability 99.1 | RecBCD conf 101.7 | Ecoli viability 102.5 | AddAB counter 102.8
O=C(Cc1ccc2c(c1)OCO2)NN=Cc1ccc([N+](=O)[O-])o1	AddAB inh 27, E coli growth-2 9.9, phage Ecoli inh 13 | AddAB confirm 99 | RecBCD counter 8.4 | Bact viability inactive | RecBCD conf inactive | Ecoli viability inactive | AddAB counter 37
O=C(O)c1cn(-c2ccc(F)cc2)c2cc(Cl)c(F)cc2c1=O	AddAB inh 53, E coli growth-1 0.066, E coli growth-2 55, phage Ecoli inh 14 | AddAB confirm 102 | RecBCD counter 99 | Bact viability 101 | RecBCD conf 98 | Ecoli viability 100 | AddAB counter 99
COc1c(N2CCN(C(=S)NC3CC4CCC3C4)C(C)C2)c(F)cc2c(=O)c(C(=O)O)cn(C3CC3)c12 (configuration not stated)	Tat transport 63.8, AddAB inh 98.6, E coli growth-1 0.092, E coli growth-2 99.2, phage Ecoli inh 98.8 | AddAB confirm 101.7 | RecBCD counter 101.0 | Bact viability 100.6 | RecBCD conf 101.5 | Ecoli viability 103.3 | AddAB counter 102.9
COc1cccc(/C=N/Nc2ncnc(Cl)c2N)c1O	AddAB inh 12.4, E coli growth-2 15.3, phage Ecoli inh 29.8 (no result: E coli growth-1) | AddAB confirm 20.8 | RecBCD counter 29.4 | Bact viability inactive | RecBCD conf 27.0 | Ecoli viability 30.3 | AddAB counter 22.9
CC(C)N1CCc2c(sc(NC(=O)c3ccc([N+](=O)[O-])o3)c2C(N)=O)C1	AddAB inh 99.8, E coli growth-2 99.7, phage Ecoli inh 34.2 (no result: E coli growth-1) | AddAB confirm 102.2 | RecBCD counter 47.9 | Bact viability 103.0 | RecBCD conf 37.7 | Ecoli viability 62.0 | AddAB counter 102.9
COc1ccc(C=NNC2=NS(=O)(=O)c3ccccc32)cc1	none (no result: Tat transport, AddAB inh, E coli growth-2, phage Ecoli inh)
Cc1ccc(-c2nc3c(Cl)cc(Cl)cc3c(=O)n2O)cc1	AddAB inh 12, E coli growth-2 15, phage Ecoli inh 12 | AddAB confirm 16 | RecBCD counter 14 | Bact viability inactive | RecBCD conf inactive | Ecoli viability inactive | AddAB counter inactive
Cc1onc(-c2ccccc2Cl)c1C(=O)NN=C(N)COc1ccc(Cl)cc1	none (no result: Tat transport, AddAB inh, E coli growth-2, phage Ecoli inh)
O=C(O)c1ccnc(Cl)c1	none
